Data: PubChem BioAssay (NCATS)
Records with an inconclusive call do not appear. Where a call stands in place of a potency, no number is given. A number with no mark means an inactive call. Calls of active or inactive are those of the source. Calls come from the whole dose curve; as a rule, active = well fitted inhibition curve with a large enough effect; inconclusive = small, poorly fitted or top-dose-only effect; inactive = flat fitted curve, though single readings scatter.

target: Calcium and integrin-binding protein 1 (Homo sapiens) (UniProt Q99828); assay: Primary qHTS for Identification of Calcium Integrin Binding Protein 1 (CIB1) Competitor (AID 1508620); details: CIB1-GST / FITC-alphaIIb peptide fluorescence polarization; series mostly up to 57.7 µM; note: top concentration of the series differs between compounds
How it was run: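 Fluorescence polarization competition: GST-tagged CIB1 (1 uM final) preincubated with compound 15 min at room temperature, then FITC-labelled alphaIIb peptide (100 nM final) added. After 15 min at room temperature, polarization read at Ex 480/Em 540.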

Calcium and integrin-binding protein 1 (Homo sapiens), sequence (Q99828 whole entry, looked up): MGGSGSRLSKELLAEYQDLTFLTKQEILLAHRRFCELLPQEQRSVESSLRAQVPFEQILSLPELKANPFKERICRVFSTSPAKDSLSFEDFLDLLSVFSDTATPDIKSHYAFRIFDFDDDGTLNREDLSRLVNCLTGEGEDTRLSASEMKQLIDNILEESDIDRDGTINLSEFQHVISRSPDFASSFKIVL

SMILES	Potency	activity change, negative = inhibition
COC(=O)c1[nH]c(=O)c2ccccc2c1-c1ccc[nH]1	inactive	–
CC(=O)O[C@@H]1CC2C(C)(C)C(=O)C=C[C@]2(C)C2CC[C@]3(C)C(=CC(=O)[C@@H]3c3ccoc3)[C@@]21C (some centres not stated)	inactive	–
CN1CCCC1Cc1c[nH]c2ccc(CCS(=O)(=O)c3ccccc3)cc12 (configuration not stated)	inactive	–
C/C=C/C=C/C(=O)OC1CC/C=C/C(O)C(O)C(CCC)OC1=O (configuration not stated)	inactive	–
CC(=O)OC12CC(C)C(OC(=O)c3ccccc3)C1/C=C(/C)C(OC(=O)c1ccccc1)CC(=O)C(C)(C)/C=C/C(C)C2=O (configuration not stated)	inactive	–
CC(=O)NC1C(OC2CCC3(C)C(CCC4(C)C3CC=C3C5CC(C)(C)CCC5(C(=O)O)C(O)CC34C)C2(C)C)OC(CO)C(O)C1O (configuration not stated)	inactive	–
CCC(C)/C=C(C)/C=C/C(=O)C1CCC(O)C(C)(O)C1=O (configuration not stated)	inactive	–
COC(=O)[C@@H](NC(=O)[C@H](CC(C)C)NC(=O)N(Cc1ccccc1)C[C@@H](O)[C@H](Cc1ccccc1)NC(=O)OC(C)(C)C)C(C)C	inactive	–
COc1cc(O)c(C(=O)O)c(CCc2ccccc2)c1	inactive	–
CC1(C)CC[C@]2(C(=O)O)CC[C@]3(C)C(=CCC4[C@@]5(C)CC[C@H](O[C@H]6O[C@H](C(=O)O)[C@@H](O)[C@H](O[C@@H]7O[C@H](CO)[C@H](O)[C@H](O)[C@H]7O)[C@H]6O)C(C)(C)C5CC[C@]43C)[C@@H]2C1 (some centres not stated)	inactive	–
C/C=C(\C)C(=O)OC1CC2C(CC=C3CC(OC4CC(OC)C(OC5CC(OC)C(OC6CC(OC)C(OC7CC(OC)C(OC8CC(OC)C(OC9OC(CO)C(O)C(O)C9O)C(C)O8)C(C)O7)C(C)O6)C(C)O5)C(C)O4)CCC32C)C2(O)CCC(C(C)=O)C12C (configuration not stated)	–	0.354% [at 12.4 µM]
C=C(C)C1Cc2c(ccc3c2OCC(c2ccc(O)cc2O)C3)O1 (configuration not stated)	inactive	–
C=CCC/C=C/C#CCCCCCCCC[C@H]1C(=O)O[C@H](C)[C@@H]1O	inactive	–
C=C1CC[C@@]2(OC1)O[C@H]1CC3[C@@H]4CC=C5C[C@H](O[C@H]6OC[C@@H](O)C(O)[C@@H]6O[C@@H]6O[C@@H](C)[C@H](O)[C@@H](O[C@@H]7O[C@H](CO)[C@@H](O)[C@H](O)[C@H]7O)[C@H]6O)C[C@@H](O)[C@]5(C)C4CC[C@]3(C)[C@H]1[C@@H]2C (some centres not stated)	inactive	–
Cc1ccc([C@@H]2CC=C(C(=O)O)[C@H](c3ccc(C(C)(C)C)cc3)N2S(=O)(=O)c2ccc(C)cc2)cc1	inactive	–
CCC(C)/C=C(C)/C=C/C1=CC2=CC(=O)C(C)(O)C(OC(C)=O)C2CO1 (configuration not stated)	inactive	–
CC(=O)OC1CC2C(C)(C)C(=O)C=CC2(C)C2CC(=O)C3=C(CCC3C3=CC(O)OC3=O)C12C (configuration not stated)	inactive	–
CC(=O)O[C@@H]1C=C2[C@H](CC[C@@]3(C)[C@@]2(O)CC[C@H]2Cc4c([nH]c5ccccc45)[C@@]23C)O[C@@H]1C(C)(C)O	inactive	–
C=C1Cc2c(Cl)cc3[nH]c4c5c3c2[C@@]2(O)[C@@H]1C[C@@H]2C(C)(C)O[C@H]5C1CC[C@@]2(O)[C@@]35O[C@@H]3[C@H]3OC(C)(C)[C@H]3O[C@H]5CC[C@]2(C)[C@@]41C (some centres not stated)	inactive	–
CCCSc1nc(NC2CC2c2ccc(F)c(F)c2)c2nnn(C3CC(OCCO)C(O)C3O)c2n1 (configuration not stated)	inactive	–
COc1cc(O)cc2c1C(=O)OC(C)CCCCCCC2 (configuration not stated)	inactive	–
C/C(=C\C(=O)C(C)C1CCC2C3=C(CCC21C)C1(C)CCC(=O)C(C)(C)C1(O)CC3)C(C)(C)O (configuration not stated)	inactive	–
CC1=C2C[C@H]3OC(=O)[C@H](O)[C@@]4(O)[C@@H](C)[C@@H](O)[C@H](O)C([C@@]2(C)[C@H](O)[C@@H](O)C1)[C@@]34C (some centres not stated)	inactive	–
CC1(C)CC[C@]2(C(=O)O)CC[C@]3(C)C(=CCC4[C@@]5(C)C[C@@H](O)[C@H](O)[C@@](C)(CO)C5[C@H](O)C[C@]43C)[C@@H]2C1 (some centres not stated)	inactive	–
C/C=C(\C)C(=O)OC1C2(O)CC3=C4CC(=O)OC(c5ccoc5)C4(C)CCC3C(C)(C2=O)C(C(OC(C)=O)C(=O)OC)C1(C)C (configuration not stated)	inactive	–
COc1cc(C)c(C(=O)OC2C(C)OC(OC3CCC(C)C4C3C=C(C)C3/C(C)=C\CC/C(C)=C/C5(C)C=C(C(=O)O)C(C)CC56OC(=O)/C(=C(\O)C34C)C6=O)C(O)C2O)c(OC)c1 (configuration not stated)	inactive	–
CC(=O)O[C@@H]1C[C@@H](C)[C@](O)(CCC2=CC(=O)OC2)[C@@]2(C)CCCC(C)(C)C12 (some centres not stated)	inactive	–
